Source: the supplement of paper PMC3334620
Over roughly 33,000 sequences, “E-score (-0.5 to 0.5)” has its median near -0.054; the highest 2% begin near 0.35. For the sample, the highest values were picked, then their nearest neighbours and some sequences at random.

target: T1, Stb5 (UniProt P38699); assay: PBM E-score (8-mer binding enrichment) (E-score (-0.5 to 0.5)); higher = stronger / more preferred TF binding; settings: protein concentration: 200 nM; construct: GST-full length
T1 sequence: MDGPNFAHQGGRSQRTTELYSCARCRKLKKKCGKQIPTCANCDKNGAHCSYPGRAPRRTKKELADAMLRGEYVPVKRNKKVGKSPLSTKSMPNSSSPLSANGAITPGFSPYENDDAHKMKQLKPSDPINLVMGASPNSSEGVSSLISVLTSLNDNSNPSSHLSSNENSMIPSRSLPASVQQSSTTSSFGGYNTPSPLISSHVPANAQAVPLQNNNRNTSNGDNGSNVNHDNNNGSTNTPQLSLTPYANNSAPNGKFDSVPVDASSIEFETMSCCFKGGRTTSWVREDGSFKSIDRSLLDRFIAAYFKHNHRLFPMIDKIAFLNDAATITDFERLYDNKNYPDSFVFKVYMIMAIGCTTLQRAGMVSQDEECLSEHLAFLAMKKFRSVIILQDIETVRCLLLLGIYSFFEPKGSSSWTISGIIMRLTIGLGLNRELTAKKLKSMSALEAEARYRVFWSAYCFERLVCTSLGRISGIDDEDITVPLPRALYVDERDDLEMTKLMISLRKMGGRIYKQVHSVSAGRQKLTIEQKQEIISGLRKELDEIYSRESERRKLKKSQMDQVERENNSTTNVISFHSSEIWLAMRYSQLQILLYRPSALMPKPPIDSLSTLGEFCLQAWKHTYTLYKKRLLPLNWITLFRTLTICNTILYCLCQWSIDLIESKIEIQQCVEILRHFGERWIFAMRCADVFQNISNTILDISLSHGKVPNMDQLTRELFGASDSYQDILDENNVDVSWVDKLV
Experimental: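 Universal 'all 10-mer' protein binding microarrays (Agilent AMADID 015681) probed with GST-tagged S. cerevisiae TFs (full-length or DBD) made by in vitro transcription/translation (PURExpress), about 100-200 nM. Bound TF was detected with fluorescent anti-GST. Each ungapped 8-mer (which stands for itself and its reverse complement) is scored by the PBM enrichment score (E-score), a modified Wilcoxon-Mann-Whitney statistic from -0.5 to +0.5, computed with the Universal PBM Analysis Suite. Scale: above 0.35 generally sequence-specific binding.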

Sequence	PBM E-score
ACCCCCCG	0.204
ACACCGGC	0.4
ACGGATAA	0.215
AACGTCCC	-0.0635
AGCCCGAG	0.05
ACCGTCGC	0.332
AGCTTTAG	-0.226
AGTACCGC	0.435
CGAGTTAC	-0.104
AGCCGATA	0.0102
AGCGGAAT	0.228
ACTGCGCG	0.122
ATAAGTCG	0.15
CGCCGATA	0.36
AACCGTCG	0.212
CGGTGGCA	0.299
AGGTCGGA	0.326
AGCACCTG	-0.14
CACCGGAA	0.293
ACGCCGTG	0.297
CGGCTCTA	0.391
CGCGGTAC	0.34
CCGACGCG	0.378
GTCCCTGA	-0.284
CCGCCGAC	0.356

Sequence	PBM E-score
CAAGACCG	0.312
CCCTATAG	-0.104
CTGATTAC	-0.0945
AAGTTGGT	-0.133
TATACTCA	-0.245
AGGCGGAT	0.0922
CCGACGGC	0.372
AGGTTTTA	0.0721
AACCTCCG	0.408
CGCTGTTC	0.0181
AATGTCCG	0.438
CACACCTC	-0.0997
GATGCAGC	0.0949
CTACTACC	0.216
AACGGTGG	0.245
CAGCAGTC	-0.115
GCCGACGC	0.316
CCACCTAA	-0.0966
CAGTTCCG	0.0961
CGCCCGCC	0.258
CTTGTGGC	-0.163
CATCCCGG	0.134
AAACTCCC	0.104
AGGCGGGC	0.275
CATCCATG	-0.205

Sequence	PBM E-score
ATACACCC	0.254
CGCCGGCC	0.391
AATCCGAC	0.257
CCACCGGG	0.26
ATCCCCGA	0.374
CCCGGCTA	0.337
CGGCAATA	0.454
CCGTCTCC	0.22
CTAAACCC	0.233
CCGTTACC	0.19
CGAGTTTC	-0.0887
GCCTAGGC	-0.0482
AGGGCTTA	0.12
GGGTTCTA	0.162
ACAGTACG	-0.197
CATCCCCG	0.264
CGCATCAA	0.126
GAAACCCC	0.353
ACGGCAAA	0.235
ACGATATG	-0.0261
ATACCGCC	0.434
CGGACTAA	0.428
TCTGTGCA	-0.195
CGAAAGAA	0.0281
AAGGACCT	0.00048

Sequence	PBM E-score
AGGCCACC	-0.188
ACGGGGAG	0.202
AACTGTGA	-0.19
GCTCCGCC	0.347
ATGCCTTA	-0.338
GTACTCCA	-0.229
GGGGGCTA	0.0408
CGGTGAAA	0.41
ATGCCGCC	0.423
CAAACACA	-0.126
CAGGTGTA	-0.204
TAGCCCGA	0.171
AAAAAGAT	-0.291
GACCGGAC	0.387
ACGGTGAC	0.297
AACCACCA	-0.124
CTAGCGTC	0.0861
CCGATACA	0.28
AGCGGACA	0.393
TAGCACTA	-0.246
AAGAAGTA	-0.102
CAAAACAG	-0.0698
AATTGCCG	0.354
AATCCCGC	0.398
CAACACCG	0.408

Sequence	PBM E-score
AGATCCAT	0.0463
AAAGTCTC	-0.145
CTTGGGAC	-0.0832
AAAGACCG	0.448
ACGCCGAC	0.435
ATGGTTCG	-0.0398
CGCCGATC	0.363
ACCCCGAC	0.444
CGGAGCTA	0.446
GGGTAATA	0.143
CCAGAACG	-0.0165
CATAGAAG	-0.126
ATCGGGGG	0.289
GGGATGAA	0.0485
AAACTGAT	-0.104
CCAGAAGC	0.0499
GTCGGAAC	0.315
ATCCCGGG	0.299
TCCGGACA	0.259
AATATCCA	-0.00669
CGGTAATC	0.25
GTCGGAGA	0.373
AATATCCG	0.39
CACTACCC	-0.179
GTCGGACA	0.385

Sequence	PBM E-score
ACCGGCGG	0.403
CGGACTCA	0.411
TACGCCGA	0.299
ACGGTGCG	0.281
CCGACAAA	0.353
AGAGTCCG	0.378
AACCGGAC	0.28
AGGCCGTG	0.212
CAACGCCG	0.318
CAGGCCCG	0.109
GAGCGGAC	0.376
AGTAAAGA	0.143
AGCCGATC	0.0924
CGGTTATA	0.37
GTACTCAA	-0.185
GCTTGGCC	0.143
CGACGGAG	0.339
CCCATTAG	-0.361
CGGATTTA	0.452
CATGCCGA	0.168
TACCACGA	-0.267
CCCGAGAG	0.0886
AAACCAGG	-0.00613
CAGCTGTC	-0.31
AGGCGGAG	0.356

Sequence	PBM E-score
AGTGACGA	-0.191
ACACCGCA	0.44
CCAACACC	0.119
CGGCATTC	0.285
ACGCGCCT	0.013
CCCCTCAC	-0.231
AACGCCTT	-0.00961
CGGCTTTC	0.061
GGCATTCA	0.0519
CAGACCGC	0.272
CGGCGGAA	0.348
AGCGGTGG	0.346
ATGCGGGC	0.087
GATTCTCC	0.112
ATTACCTG	-0.0469
CCCCCCCG	-0.255
GGGACTAA	0.246
GCCCGCCC	0.271
ACCCCCGT	0.365
AACTTCAC	-0.293
CGGTGAAC	0.177
ACCCCGAT	0.441
AAGACCTC	-0.0749
GCCCGCTA	0.233
ACGGAGCT	0.373

Sequence	PBM E-score
CACACCAC	-0.199
ACGCCGTC	0.405
CATTGAGC	-0.032
AATGTGCA	-0.241
CAATGCCG	0.334
CCCGCCCG	0.298
CAAGCGGC	0.379
CCGCGGAG	0.298
GCTAAGTA	-0.0566
TATACCGA	0.26
CACCGTTC	0.368
CCTGAAGG	-0.14
AGCTATCG	-0.103
TCTTTACA	-0.117
CGGCGCGC	0.275
AAACGCCA	-0.046
GTAGGCAA	-0.246
GTCCGCAA	0.196
GGCCGCCA	0.141
AGTCCACC	0.0594
AAACGAGC	-0.209
CAAGTCCC	0.00375
CGCCGCTA	0.412
ACGTCGTC	-0.0716
CGCACTTC	0.0228

Sequence	PBM E-score
AGTCCGCC	0.42
AGCCGACG	0.232
ATCTTGGG	-0.145
ATCGGATG	0.168
AATACCGA	0.415
CGACCGAC	0.271
CCCATGGG	-0.194
CGCACCGA	0.272
CGGGATTC	0.219
GCAAGACC	0.146
AAAATATT	0.114
CGCCCCGC	0.325
AGGGTTAA	-0.179
GCTGGAAA	-0.0514
AGGTCCAG	-0.156
CAGACACC	0.0808
ACCGGTAA	0.326
ACTCTGTG	-0.0679
GACCGCCC	0.322
ATAGAGTA	-0.0125
GGTGGACA	0.00374
AGAGTGCT	-0.0924
AAGTCTGC	-0.211
CGGGCTTA	0.473
TCCTCCGA	0.157

Sequence	PBM E-score
CCGCGGAA	0.265
AGGCCTCA	-0.264
ATGATGCA	-0.187
CGCGGTGA	0.359
CGCGGACC	0.319
CCGCTCCC	0.247
CGGCGGAC	0.377
ATGCGTTG	-0.0346
CCTGACTC	-0.153
TAGCTTCA	-0.214
AACCGCCT	0.0427
CGCAAAGA	0.016
CAGCACTG	-0.172
AGCGGTAA	0.34
AGGCGATA	-0.0449
CGGCCTCA	0.363
CAGTCAAG	-0.338
ACGCGGTA	0.215
ATAACCCC	0.412
GAGAAAGC	0.0247
CTCGGTGC	0.148
TAATACTA	-0.0352
ATCTGCCA	-0.118
GGGGGATA	0.13
CCCAAGGA	-0.0196

Sequence	PBM E-score
ATTCTTGG	-0.0109
AAGAATAA	0.0987
AATCGGAG	0.263
CGGGGTCA	0.441
AACACCGG	0.474
ACGCCTAG	-0.0889
ACGATCGG	0.298
AAGCCGCG	0.287
AAGTCCTG	0.0166
CAGCCCGG	0.246
GCTTGAAA	-0.11
TCTAGTCA	-0.11
GGGTACCA	-0.157
ATCGCCGG	0.368
AGAGAACC	-0.125
GACCGGCC	0.29
TGCTGCAA	-0.177
GAGCCCGC	0.252
GATATAGA	-0.162
ATGCCGCA	0.25
AATGGATA	0.135
CGCGGTAG	0.249
AGTCCCGC	0.358
AATTGCCA	-0.27
ACGACGGC	0.146

Sequence	PBM E-score
AACCCCCA	-0.0755
CACCGCAC	0.357
TATGCACA	-0.16
TCCGCGGA	0.144
ACCACCGG	0.406
ATACCGCG	0.33
CGAATAGC	0.0153
CTCCAGCC	-0.15
ATAACGAG	-0.103
CCCGCACG	0.325
CCCGGGGC	0.258
CCTTAATA	0.03
AACTTCTT	-0.0358
AAATCGCG	-0.0128
CATCGCCG	0.264
CCTTAATC	0.109
AAGGCCGT	0.421
CAGGTTAA	-0.0457
AGGTGTTC	-0.101
CGTCGGAA	0.24
ACGTCGGA	0.264
CCTTTGCG	0.03
GCCTTCGA	-0.137
GCCGCACA	0.206
AGGGCCTA	0.0959

Sequence	PBM E-score
CTAATCCC	0.354
AGCTAACG	0.00522
CTGTGGCA	-0.279
ACCGCTGC	0.364
ACCACCGT	0.354
ACTCCGTA	0.35
GCACCCGA	0.0572
CCACACGC	-0.0412
AAACCCCA	0.0234
CTGTCCGC	0.129
AATTGGCG	0.063
GAGCAATA	-0.118
ACCCCTAC	-0.171
GAGCGGTA	0.316
AACATATT	-0.109
GCCGATGA	0.357
ACTCCGTG	0.352
TCCACCAA	-0.103
CCGCCGCA	0.301
CTCGGACA	0.233
ATATCCCC	0.395
AAGCGGAT	0.297
GGGAATAA	0.373
CCAGCCAG	-0.223
ACCGGACG	0.329

Sequence	PBM E-score
AGGGCCCT	-0.173
TAGACCAA	-0.239
GGCGGTGA	0.376
CGGATCTC	0.103
CTAACACA	-0.0526
AAAGCCGT	0.324
AAGTTCTG	-0.231
TGACGTCA	0.158
TCAGCTAA	-0.245
ACACCTCC	0.0978
CCCCGATA	0.339
ATAGAAGA	-0.05
AGGTCCAA	-0.167
AGACTCCA	-0.139
CGAGTGTC	-0.0644
AAACCTCT	0.015
CGTCCGGC	0.275
TACTACAA	-0.0615
AGTACGAT	-0.165
